PubChem BioAssay (NCATS)
Results filed as inconclusive are left out. Entries that show only a call come without a potency. Calls of active or inactive are those of the source. Unless noted, calls come from the whole dose curve; as a rule, active = well fitted curve in the direction sought with a large enough effect; inconclusive = small, poorly fitted or top-dose-only effect, or another doubt; inactive = no such curve, though single readings can be large; an effect the other way counts as inactive or inconclusive.

What was measured:
[1] = qHTS for Inhibitors of Cell Surface uPA Generation: Validation Assay (AID 493164);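 note: RAW 264.7 macrophage cells exposed to compound for 18 h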
How it was run: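 ATP-Lite luminescence read-out: ATP remains high when uPA activity-dependent LF translocation into the cytoplasm is blocked. RAW 264.7 cells, 18 h compound exposure at 37 C; 7-point titration, 2.45 nM to 38.3 uM final.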

[2] = target: Galactokinase (Homo sapiens) (UniProt P51570); assay: qHTS Validation Assay for Inhibitors of Human Galactokinase (GALK) (AID 493189)
Chain of Galactokinase (Homo sapiens) (P51570 whole entry, looked up): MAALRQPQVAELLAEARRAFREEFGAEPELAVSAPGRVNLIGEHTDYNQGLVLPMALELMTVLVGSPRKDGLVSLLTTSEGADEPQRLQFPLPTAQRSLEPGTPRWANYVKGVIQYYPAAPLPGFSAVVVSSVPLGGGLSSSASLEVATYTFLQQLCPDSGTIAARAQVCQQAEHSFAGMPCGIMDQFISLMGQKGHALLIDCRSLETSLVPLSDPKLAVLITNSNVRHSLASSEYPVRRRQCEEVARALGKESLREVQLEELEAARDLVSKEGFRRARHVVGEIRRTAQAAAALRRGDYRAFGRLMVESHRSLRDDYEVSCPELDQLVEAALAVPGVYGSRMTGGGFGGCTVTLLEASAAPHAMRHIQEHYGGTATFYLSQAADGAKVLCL
How it was run: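 Enzyme activity is inferred from ATP consumption: human GALK phosphorylates galactose (100 uM) using 35 uM ATP for 1 h at room temperature, and luciferase-based Kinase-Glo Plus reports unconsumed ATP.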

[3] = Validation screen for small molecules that induce DNA re-replication in SW480 colon adenocarcinoma cells (AID 504364)
How it was run: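 Image-based DNA content read-out: Hoechst stain 40 min, total nuclear fluorescence intensity (ex 405 nm, em 500-530 nm) after 48 h compound exposure of 250 SW480 cells/well at 37 C, 5% CO2, versus DMSO vehicle.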

[4] = target: Phosphoglycerate kinase, glycosomal (Trypanosoma brucei brucei) (UniProt P07378); assay: qHTS Validation Assay to Find Inhibitors of Phosphoglycerate Kinase (AID 504547)
Chain of Phosphoglycerate kinase, glycosomal (Trypanosoma brucei brucei) (P07378 whole entry, looked up): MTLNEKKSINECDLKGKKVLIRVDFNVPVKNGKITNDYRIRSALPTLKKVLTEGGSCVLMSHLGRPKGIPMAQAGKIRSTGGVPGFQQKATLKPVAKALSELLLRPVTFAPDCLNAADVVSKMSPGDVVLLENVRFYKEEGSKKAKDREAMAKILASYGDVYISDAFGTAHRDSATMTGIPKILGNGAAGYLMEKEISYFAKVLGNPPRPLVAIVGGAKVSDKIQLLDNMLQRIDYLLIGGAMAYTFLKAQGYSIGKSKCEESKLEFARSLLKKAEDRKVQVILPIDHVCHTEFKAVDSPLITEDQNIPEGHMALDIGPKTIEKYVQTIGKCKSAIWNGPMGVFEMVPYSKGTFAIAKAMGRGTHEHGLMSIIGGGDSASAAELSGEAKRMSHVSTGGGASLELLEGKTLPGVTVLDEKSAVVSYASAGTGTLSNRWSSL
How it was run: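 In TEA buffer (100mM, pH 7.6) containing 5mM MgCl2 and 0.01% Tween-20, the GAPDH-coupled PGK reaction proceeded for 60 minutes at room temperature before a single luminescence reading using Kinase-Glo Plus.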

[5] = target: Ubiquitin carboxyl-terminal hydrolase 1 (Homo sapiens) (UniProt O94782); assay: Inhibitors of USP1/UAF1: Pilot qHTS (AID 504865); note: nearly all actives have a fitted effect of over 35% in size; note: potency is the fitted concentration of half-maximal effect
Chain of Ubiquitin carboxyl-terminal hydrolase 1 (Homo sapiens) (O94782 whole entry, looked up): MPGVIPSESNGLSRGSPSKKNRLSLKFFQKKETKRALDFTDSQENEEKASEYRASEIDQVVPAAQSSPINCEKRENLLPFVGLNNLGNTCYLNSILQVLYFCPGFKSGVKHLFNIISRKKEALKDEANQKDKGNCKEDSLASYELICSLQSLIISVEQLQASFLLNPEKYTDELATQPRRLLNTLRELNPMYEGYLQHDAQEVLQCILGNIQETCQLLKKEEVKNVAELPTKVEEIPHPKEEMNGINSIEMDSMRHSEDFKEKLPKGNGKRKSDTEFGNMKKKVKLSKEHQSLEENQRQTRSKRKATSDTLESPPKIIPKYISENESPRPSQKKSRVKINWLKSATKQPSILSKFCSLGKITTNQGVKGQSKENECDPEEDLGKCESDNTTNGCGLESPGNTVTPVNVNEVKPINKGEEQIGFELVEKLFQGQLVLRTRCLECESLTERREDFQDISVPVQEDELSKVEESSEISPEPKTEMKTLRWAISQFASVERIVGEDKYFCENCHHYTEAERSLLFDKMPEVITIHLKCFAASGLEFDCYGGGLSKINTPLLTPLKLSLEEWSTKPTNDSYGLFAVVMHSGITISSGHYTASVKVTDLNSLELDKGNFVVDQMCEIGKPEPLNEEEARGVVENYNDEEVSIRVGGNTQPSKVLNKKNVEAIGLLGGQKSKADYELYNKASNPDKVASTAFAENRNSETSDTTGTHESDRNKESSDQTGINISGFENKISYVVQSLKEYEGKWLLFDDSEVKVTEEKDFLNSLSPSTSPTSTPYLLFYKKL
How it was run: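 Enzyme-free wells gave the negative control, while test wells held 1nM USP1/UAF1 preincubated with compound for 15 min at room temperature. Ub-Rho at 150nM final started the reaction, and fluorescence at 480/540 nm was recorded kinetically.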

[6] = qHTS for Inhibitors of ATXN expression: Validation (AID 588378); note: nearly all actives have a fitted effect of over 75% in size; note: potency is the fitted concentration of half-maximal effect
How it was run: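 After a 2 h attachment and 24 h compound incubation, HEK293-ATXN2-FFLuc wells are read for fluorescence at 405 nm excitation/525 nm emission as a viability measure, then for Bright-Glo luminescence reflecting ATXN2 expression.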

[7] = target: Peptidyl-prolyl cis-trans isomerase NIMA-interacting 1 (Homo sapiens) (UniProt Q13526); assay: qHTS Validation Assay to Find Inhibitors of Pin1 (AID 504536; active = well fitted inhibition curve with a large enough effect in the polarisation, with a control signal flat, not every such curve was filed as active; the % refers to the polarisation; note: potency is the fitted concentration of half-maximal effect)
Chain of Peptidyl-prolyl cis-trans isomerase NIMA-interacting 1 (Homo sapiens) (Q13526 whole entry, looked up): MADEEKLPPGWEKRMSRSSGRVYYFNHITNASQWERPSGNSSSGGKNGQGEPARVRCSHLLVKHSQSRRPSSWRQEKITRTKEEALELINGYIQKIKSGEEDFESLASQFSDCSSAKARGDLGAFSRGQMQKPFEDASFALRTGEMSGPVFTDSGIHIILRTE
How it was run: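 Fluorescence polarization competition: compounds (titration) displace HiFluor-488-labeled Pin1-1b peptide from Pin1 (0.3 uM final) in pH 7.5 HEPES buffer with DTT, 10 min at room temperature; %Activity normalized to no-enzyme wells, curves fitted.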

[8] = target: phosphoglycerate mutase (Leishmania major) (UniProt Q4Q090); assay: qHTS Validation Assay to Find Inhibitors of Phosphoglycerate Mutase (AID 504548); details: Potency: inhibition qHTS; note: potency is the fitted concentration of half-maximal effect
Chain of phosphoglycerate mutase (Leishmania major) (Q4Q090 1-553): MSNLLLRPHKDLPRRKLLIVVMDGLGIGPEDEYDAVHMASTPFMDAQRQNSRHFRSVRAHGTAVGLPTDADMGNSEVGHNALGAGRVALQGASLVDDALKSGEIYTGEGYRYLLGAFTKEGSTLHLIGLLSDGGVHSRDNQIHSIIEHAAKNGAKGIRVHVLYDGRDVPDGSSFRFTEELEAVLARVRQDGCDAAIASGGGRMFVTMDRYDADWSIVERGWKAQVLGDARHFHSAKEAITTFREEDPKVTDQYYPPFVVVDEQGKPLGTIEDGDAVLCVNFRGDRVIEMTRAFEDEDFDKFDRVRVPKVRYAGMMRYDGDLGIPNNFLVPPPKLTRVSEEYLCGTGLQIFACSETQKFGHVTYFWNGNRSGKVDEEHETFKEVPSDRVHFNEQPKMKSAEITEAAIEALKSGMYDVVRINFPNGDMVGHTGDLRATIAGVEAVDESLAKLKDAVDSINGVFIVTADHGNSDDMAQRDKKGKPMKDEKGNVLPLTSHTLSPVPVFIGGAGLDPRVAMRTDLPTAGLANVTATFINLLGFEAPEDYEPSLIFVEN
How it was run: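 Luminescent end-point read-out via Kinase-GloPlus after a 10-minute development. Reaction: 1.25nM Leishmania major PGAM with substrate and compound, 45 minutes at room temperature in TEA buffer (pH 7.6) with MgCl2 and Tween-20.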

[9] = qHTS for Inhibitors of ATXN expression: Validation of Cytotoxic Assay (AID 588349)
How it was run: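 Cytotoxicity counter-screen: ATP-based luminescent viability (CellTiter Glo) after 72 hr exposure of HEK293 cells to a compound titration at 37 degrees C.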

Row | Structure (SMILES) | outcome [1] | Potency [2] | Potency [3] | Potency [4] | Potency [5] | Potency [6] | Potency [7] | Potency [8] | Potency [9]
1 | O=C1Nc2ccc(I)cc2/C1=C/c1cc(Br)c(O)c(Br)c1 | inactive | inactive | inactive | inactive | 44.7 µM (active) | inactive |  |  | 
2 | CC(C)(C)NCC(O)COc1cccc2[nH]c(=O)[nH]c12 (stereo not drawn) | inactive | inactive |  | inactive | inactive | inactive | inactive | inactive | 
3 | CNCCc1cnc(CCC(c2ccccc2)c2ccccc2)[nH]1 | inactive |  |  | inactive | inactive |  | inactive | inactive | 
4 | CC(=O)O[C@H]1Cc2ccccc2N(C(N)=O)c2ccccc21 | inactive |  |  | inactive | inactive | inactive | inactive |  | inactive
5 | CN(CC[C@@H](Oc1ccc(C(F)(F)F)cc1)c1ccccc1)CC(=O)O | inactive |  |  | inactive | inactive | inactive | inactive | inactive | inactive
6 | CCCCCCC/C=C\CCCCCCCCC(=O)O | inactive | inactive | inactive | inactive | 39.8 µM (active) | inactive |  | inactive | inactive
7 | CN(C)S(=O)(=O)c1ccc2c(c1)/C(=C/c1cc3c([nH]1)CCCC3)C(=O)N2 | inactive | inactive |  | inactive | 25.1 µM (active) | inactive |  | inactive | inactive
8 | CNCCNS(=O)(=O)c1cccc2cnccc12 | inactive | inactive |  | inactive | inactive |  | inactive | inactive | inactive
9 | CC#CCOC(=O)c1c(C)nc2sc3c(c2c1N)CCC(O)C3 (stereo not drawn) | inactive | inactive |  | inactive | inactive | inactive | inactive |  | inactive
10 | CC(C)C[C@H](NC(=O)C1OC1C(=O)O)C(=O)NCCCCN=C(N)N (stereo partly drawn) | inactive | inactive |  | inactive | inactive |  | inactive | inactive | 
11 | N#Cc1cc([N+](=O)[O-])c2sc(C(N)=O)[n+]([O-])c2c1 | inactive |  |  | inactive |  | inactive | inactive | inactive | inactive
12 | COc1cc([C@@H]2c3cc4c(cc3[C@H](O)C3COC(=O)[C@@H]32)OCO4)cc(OC)c1OC (stereo partly drawn) | inactive | inactive |  | inactive |  | inactive |  | inactive | 
13 | CCC1(O)CC2CN(CCc3c([nH]c4ccccc34)[C@@](C(=O)OC)(c3cc4c(cc3OC)N(C=O)C3[C@]45CCN4CC=C[C@@](CC)([C@@H](OC(C)=O)[C@]3(O)C(=O)OC)[C@H]45)C2)C1 (stereo partly drawn) | inactive | inactive |  | inactive | inactive | inactive | inactive | inactive | 
14 | COc1cc(/C=C(\C#N)C(=O)Nc2nnc(C(F)(F)F)s2)ccc1OCc1ccc(C(F)(F)F)cc1C(F)(F)F | inactive |  |  |  | 50.1 µM (active) |  | 23.9 µM (active) | inactive | 
15 | CCCCOC(=O)NS(=O)(=O)c1sc(CC(C)C)cc1-c1ccc(Cn2c(CC)nc3c(C)cc(C)nc32)cc1 | inactive | inactive |  | inactive | 56.2 µM (active) |  | inactive |  | 
16 | CO/N=C(\C(=O)N[C@@H]1C(=O)N2C(C(=O)O)=C(CSc3nc(=O)c(O)nn3C)CSC12)c1csc(N)n1 (stereo partly drawn) | inactive | inactive | inactive | inactive | inactive | inactive |  | inactive | inactive
17 | CCCCCCCCCCC(C)(C)C(=O)Nc1c(OC)cc(OC)cc1OC | inactive |  |  | inactive | 44.7 µM (active) | inactive |  | inactive | inactive
18 | c1ccc(C(NCCNC(c2ccccc2)c2ccccc2)c2ccccc2)cc1 | inactive |  |  | inactive |  |  | inactive | inactive | 

Row | Structure (SMILES) | outcome [1] | Potency [2] | Potency [3] | Potency [4] | Potency [5] | Potency [6] | Potency [7] | Potency [8] | Potency [9]
19 | CC[n+]1c(/C=C/C=C2/N(C)c3ccccc3C2(C)C)sc2ccccc21 | inactive |  |  |  | 31.6 µM (active) | 0.891 µM (active) |  | 19 µM (active) | 
20 | CC(O)C(O)[C@H]1CNc2nc(N)[nH]c(=O)c2N1 (stereo partly drawn) | inactive |  |  | inactive | inactive | inactive | inactive | inactive | inactive
21 | Brc1c(Br)c(Br)c2[nH]cnc2c1Br | inactive |  |  | inactive | inactive |  |  |  | inactive
22 | C=C1C[C@@]23CC[C@H]4[C@@](C)(CCC[C@@]4(C)C(=O)OC4OC(CO)C(O)C(O)C4O)[C@@H]2CC[C@]1(OC1OC(CO)C(O)C(O)C1OC1OC(CO)C(O)C(O)C1O)C3 (stereo partly drawn) | inactive |  |  | inactive | inactive | inactive | inactive |  | inactive
23 | O=C(O)CCC/C=C\C[C@@H]1[C@@H](/C=C/[C@H](O)C2Cc3ccccc3C2)[C@@H](F)C[C@@H]1O | inactive |  |  | inactive | inactive | inactive | inactive | inactive | inactive
24 | Cc1cccc(C(=O)NCN2CCN(c3ccccc3C#N)CC2)c1 | inactive | inactive | inactive | inactive | inactive | inactive |  | inactive | 
25 | NC(=O)c1ccccc1 | inactive | inactive |  | inactive | inactive | inactive | inactive | inactive | 
26 | COc1ccc(-c2cc3ncc(C)n3c(Nc3ncccc3C(N)=O)n2)cc1OC | inactive |  |  | inactive | inactive |  | inactive | inactive | 
27 | CCCCCCN(CCCCCC)C(=O)Cc1c(-c2ccc(F)cc2)[nH]c2ccccc12 | inactive | inactive |  | inactive |  | inactive | inactive | inactive | inactive
28 | N#C/C(=C\c1ccc(O)c(O)c1)C(=O)NCCCNC(=O)/C(C#N)=C/c1ccc(O)c(O)c1 | inactive | inactive |  |  |  | inactive |  |  | 
29 | CN(C)CCCc1cc(C(=O)Nc2ccc(-c3ccncc3)cc2)ccc1O | inactive |  |  | inactive | inactive | inactive | inactive | inactive | inactive
30 | C=CCNc1ncnc2ccc(Br)cc12 | inactive |  |  | inactive | inactive | inactive | inactive | inactive | inactive
31 | N#CC(=C(\N)Sc1ccccc1N)/C(C#N)=C(/N)Sc1ccccc1N | inactive | inactive |  | inactive | inactive |  | inactive | inactive | inactive
32 | O=c1[nH]ccc2c(O)cccc12 | inactive | inactive | inactive | inactive | inactive | inactive |  | inactive | inactive
33 | C=CCN1CCc2c(cc(O)c(O)c2Cl)C(c2ccccc2)C1 (stereo not drawn) | inactive | inactive |  | inactive | inactive |  | inactive | inactive | 
34 | Nc1ncnc2c1c(-c1ccc(Oc3ccccc3)cc1)cn2C1CCCC1 | inactive | inactive |  | inactive | inactive |  | inactive | inactive | 
35 | Cc1cccc(C2CN(C)CCc3c2cc(O)c(O)c3Cl)c1 (stereo not drawn) | inactive | inactive | inactive | inactive | inactive |  |  |  | 
36 | CC[C@H](NC(=O)c1c(C)c(-c2ccccc2)nc2ccccc12)c1ccccc1 |  | inactive |  | inactive | inactive |  |  | inactive | 
